Data taken from PubChem BioAssay (NCI).
About 83,000 compounds went through this panel and 20% of them were active in at least one assay; those are over-represented in the sample as a whole.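 How to read the values: 0–100, growth inhibition (40 = 60% inhibited); 0, no net growth; -100 to 0, cell death (-40 = 40% of starting cells died; -100 = all dead).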 Unmarked numbers belong to inactive results. Calls of active or inactive are those of the source. How the source made its calls: active means growth percent below 10; inactive means the rest.

What was measured:
Test in all cases: NCI-60 one-dose screen, 48 h (100 = growth as untreated, 0 = no growth, -100 = all killed)
Conditions in all cases: 10 µM unless noted
[1] = test system: DU-145 prostate
[2] = test system: K-562 leukemia
[3] = test system: MALME-3M melanoma
[4] = test system: MDA-MB-231 breast
[5] = test system: RXF 393 renal
[6] = test system: SF-268 CNS
[7] = test system: SF-295 CNS
[8] = test system: SF-539 CNS
[9] = test system: UACC-257 melanoma
[10] = test system: M14 melanoma

| Structure (SMILES) | growth [1] | growth [2] | growth [3] | growth [4] | growth [5] | growth [6] | growth [7] | growth [8] | growth [9] | growth [10] |
| --- | --- | --- | --- | --- | --- | --- | --- | --- | --- | --- |
| CC(=O)[C@@H]1CC[C@]2(C(N)=O)CC[C@]3(C)[C@H](CC[C@@H]4[C@@]5(C)CCC(=O)C(C)(C)[C@@H]5CC[C@]43C)[C@@H]12 | 105% | 88.4% | 112% | 95.8% | 109% | 95.4% | 93.8% | 99.5% | 93.6% | 93.4% |
| O=C1c2ccccc2-c2c1c1c(NCCCO)nc3ccccc3c1n2Cc1ccccc1 | 13.2% | 16.9% | -54.6% (active) | -2.22% (active) | -52.2% (active) | -5.13% (active) | 23.1% | -49.2% (active) | 56.5% | -53% (active) |
| COc1ccccc1OCC(=O)N1CCCCCC1 | 107% | 83.3% | 89.2% | 113% | 97% | 108% | 106% | 104% | 93.3% | 119% |
| C=C1C(=O)O[C@H]2[C@H]1CC/C(COC(=O)NCCc1c[nH]c3ccc(Cl)cc13)=C\CC[C@@]1(C)O[C@@H]21 | -87.8% (active) | -13.2% (active) | -84.4% (active) | -70.5% (active) | -93.6% (active) | -71% (active) | 75.4% | -63.8% (active) | -11.6% (active) | -54.8% (active) |
| C[C@H]1[C@H](C)CC[C@]2(CO)CC[C@]3(C)C(=CC[C@@H]4[C@@]5(C)Cc6c([nH]c7ccccc67)C(C)(C)[C@@H]5CC[C@]43C)[C@H]12 | 71.1% | 52.4% | 46.9% | 88.8% | 84.1% | 74.5% | 81.2% | 96% | 108% | 92.8% |
| CC(Oc1ccc(C(=O)NS(=O)(=O)C(C)(C)C)cc1C(F)(F)F)c1ccc(Oc2ccccc2)cn1 (stereo not given) | 97% | 34.7% | 59.4% | 81% | 65.8% | 67.8% | 55.9% | 76% | 78.9% | 57.3% |
| COc1cc(CCNc2nc3cc(N)cc(N)c3nc2-c2ccccc2)cc(OC)c1 | 85.7% | -71.2% (active) | -66.4% (active) | -22.6% (active) | -64.4% (active) | 7.74% (active) | 60.8% | -31.7% (active) | 88.9% | -32.8% (active) |
| O=C(Cc1ccc(/C=C/C(=O)c2ncc[nH]2)cc1)Nc1ccc(C(F)(F)F)cc1 | 16.5% | 4.21% (active) | 86.2% | 32.5% | 34% | 14.4% | 22.9% | -10.1% (active) | 82.1% | 25.1% |
| NC(=O)CN1CCN(c2ccccc2Cl)CC1 | 108% | 97.2% | 104% | 102% | 112% | 106% | 97.9% | 107% | 107% | 102% |
| NC(=O)c1cccc(-n2ccc3cc(NC(=O)Nc4cc(C(F)(F)F)cc(C(F)(F)F)c4)ccc32)n1 | 50.7% | 33.4% | 43.1% | 65.5% | 7.56% (active) | 38.5% | 18.5% | 52.2% | 72.2% | 51% |
| O=C(Nc1ccc(Nc2ncccn2)cc1)NC1C=c2ccccc2=CC1 (stereo not given) | 109% | 89.1% | 114% | 91.3% | 89.9% | 98.5% | 100% | 100% | 94.9% | 111% |
| CCCNC(=O)Oc1ccc(/C(=C(\C)c2ccccc2)c2ccc(OCCN3CCCCC3)cc2)cc1 | 87.9% | 10.2% | 61.3% | 81.9% | 64.4% | 72.6% | 55% | 37.5% | -14.1% (active) | 14.1% |
| CCCCCCc1nc2nc(Cl)c(Cl)nc2[nH]1 | 72.5% | 39% | 46.6% | 89.4% | 90.4% | 83.3% | 58% | 65.3% | 54.9% | 89.6% |
| Cc1nccc2c3ccc(OCc4cn(-c5ccc(Cl)cc5)nn4)cc3n(CCCc3ccccc3)c12 | 27.6% | 11.1% | -7.83% (active) | 27.4% | -2.27% (active) | -5.93% (active) | 8.27% (active) | -16.5% (active) | -34.6% (active) | -73.2% (active) |
| O=C1C(=O)c2c(nc3ncccn23)-c2ccccc21 | -96.8% (active) | -43.5% (active) | -96.9% (active) | -55.3% (active) | -97.2% (active) | -70.8% (active) | -97.8% (active) | -98.3% (active) | -95.4% (active) | -87% (active) |
| CCOC(=O)C1=C(C)NC(C)=C(C(=O)OCC)C1c1cc(Br)c(O)c(OC)c1 | 20.8% | 25.5% | 33.3% | 53.7% | -26.6% (active) | 54.9% | 16.2% | 22.8% | 59.1% | 3.03% (active) |
| CC(O)(CO)c1ccccc1 (stereo not given) | 105% | 120% | 95.3% | 97.7% | 109% | 101% | 98.6% | 92.4% | 93.9% | 94.6% |
| O=C(CCN1CCCC1)Nc1ccc2c(NCc3ccc(F)cc3)c3ccccc3nc2c1 | -38.4% (active) | 0.876% (active) | -90.4% (active) | -17.1% (active) | -15.8% (active) | -3.64% (active) | 22.8% | 3.09% (active) | -3.51% (active) | -25% (active) |
| COc1ccc(/C=C\c2nc3ccccc3s2)cc1OP(=O)(O)O | 29.1% | 10.4% | 71.3% | 49.2% | 2.73% (active) | 60.2% | 40.8% | -10.2% (active) | 83.1% | 25.5% |
| O=S(=O)(NCCCNc1nccc(-c2c(-c3cccc(O)c3)nc3occn23)n1)c1ccc(F)cc1 | 85.8% | 68.7% | 17.9% | 62.7% | 68% | 84.5% | 101% | 101% | 19.7% | 27.5% |
| CN(C)CCCn1c2c(c3ccc(-c4ccn[nH]4)cc3c1=O)C(=O)c1ccccc1-2 | 4.84% (active) | 24.5% | 39.7% | 71.1% | 68.3% | 44.6% | 1.34% (active) | 46.4% | 70.3% | 48% |
| NC(=S)N/N=C(\c1ccc(Cl)cc1)C1CC1 | 99% | 38.3% | 87.1% | 70% | 104% | 98.2% | 83.1% | 88.6% | 63.7% | 87.7% |
| C#CC(=O)Nc1cccc(Nc2nc3c(c(NCc4ccccc4)n2)CCCC3)c1 | -85.1% (active) | -22.3% (active) | -64.1% (active) | -71.7% (active) | -99.5% (active) | -78.5% (active) | -84% (active) | -90.7% (active) | -90.6% (active) | -88.2% (active) |
| CN(C)C(=O)c1cc2cnc(Nc3ccc(-c4csc5c(=O)cc(N6CCOCC6)oc45)cc3)nc2n1C1CCCC1 | -97.1% (active) | 2.96% (active) | -67.9% (active) | -7.21% (active) | -85.8% (active) | -2.94% (active) | -36.9% (active) | -70.2% (active) | -81.5% (active) | -73.4% (active) |
| c1ccc(-c2nn(-c3ccccc3)[n+](-c3cccc4ccccc34)n2)cc1 | 29.1% | 8.3% (active) | -38.7% (active) | 31.5% | 30.8% | 26.4% | 16.8% | 25.6% | 17.5% | 27.6% |
